# Compound activity: PubChem, several laboratories
# V-ATPase pH: alters yeast V-ATPase proton transport | S. cerevisiae, pHLuorin cytosolic pH fluorescence | 0.37% of 350,000 active | AID 504577 | response, % at 10 µM; in the data active means response mostly above about 7.3%, no sharp cut-off; inactive means mostly below about 5.4%; further: actives read high
# PfHsp90 yeast 2: inhibits growth of yeast expressing Plasmodium falciparum Hsp90; S. cerevisiae expressing PfHsp90, BacTiter-Glo ATP, 48 h; yeast lacking PDR1 and PDR3 efflux regulators; inhibition, % at 9.4 µM; 0.32% of 310,000 active;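 active means every replicate shows inhibition above about 80%, whatever the replicate mean, limit read from the data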;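 further: 0% = DMSO neutral controls and 100% = 20 µM radicicol positive controls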
# tim23-1 inh: tim23-1 yeast growth inhibition | S. cerevisiae tim23-1 growth, BacTiter-Glo luminescence, 24 h | AID 463212 | 1.3% of 330,000 active | inhibition, % at 20 µM;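 active means growth inhibition of the mutant yeast at or above 50%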;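 further: temperature-sensitive mutant grown at 25 °C; plate controls were DMSO-treated mutant yeast for no effect and medium wells lacking yeast for full effect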
# TIM10 inh: inhibits growth of TIM10 yeast strain; S. cerevisiae TIM10 strain growth, BacTiter-Glo luminescence, 24 h; inhibition, % at 10 µM; 1.4% of 330,000 active; AID 463195;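 active means inhibition of 40% or more at the single tested concentration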;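 further: wild-type TIM10 isogenic control strain grown at permissive 25 °C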
# tim10-1 inh: tim10-1 yeast growth inhibition; S. cerevisiae tim10-1 ts strain growth, BacTiter-Glo, 24 h; inhibition, % at 20 µM; 2.2% of 330,000 active;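 active means inhibition of at least 40%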;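 further: mutant grown at 25 °C; 0% = DMSO wells with yeast and 100% = wells holding no yeast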
# tim23-1 conf: confirmation of tim23-1 mutant yeast growth inhibitors; shares compounds with tim23-1 inh; S. cerevisiae tim23-1 growth, BacTiter-Glo luminescence, 24 h; inhibition, % at 20 µM; 83% of 4,400 active; AID 463218;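 active means inhibition above about 39% in either of two replicate wells at 20 µM, limit read from the data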;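 further: temperature-sensitive tim23-1 mutant grown at 25 °C; 0% = DMSO wells with yeast and 100% = medium wells without yeast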
# Numbers without * were called inactive; · = no result given. Shown are actives, neighbours in structure and some others; about 3.7% of the full set was active somewhere.
SMILES,V-ATPase pH,PfHsp90 yeast 2,tim23-1 inh,TIM10 inh,tim10-1 inh,tim23-1 conf
Cc1nnc(SCC(=O)Nc2nsc(-c3ccc(C(C)(C)C)cc3)n2)s1,-0.2,·,51.5*,17.8,39.4,41.2*
COc1cccc2sc3cc(NCc4ccc(C)o4)ccc3c(=O)c12,-3.9,-6.1,67.7*,22.0,-17.6,65.7*
Clc1cccc(CSc2nnc(-c3ccccn3)n2Cc2ccco2)c1,0.2,·,52.3*,39.9,33.0,57.1*
Cc1ccc(C)c(NC(=O)c2cc([N+](=O)[O-])cc([N+](=O)[O-])c2)c1,-0.3,-7.2,55.1*,18.5,29.2,51.3*
COc1ccc(C(=O)N2CCOC2CNC(=O)C(=O)NCc2ccccn2)cc1 (stereo not given),-0.4,·,·,·,·,·
Cc1ccc(-c2nc3c(Cl)cc(Cl)cc3c(=O)n2O)cc1,-4.4,72.2,53.7*,1.3,9.0,53.0*
C[C@H](CO)N1C[C@H](C)[C@@H](CN(C)S(=O)(=O)c2ccccc2)Oc2c(NC(=O)c3ccncc3)cccc2C1=O,-4.7,-21.6,-12.5,-2.5,-11.5,·
C=C(C)Cn1cnc2c(oc3nc4c(cc32)CCCC4)c1=O,-1.1,-2.9,0.6,9.8,2.1,·
COc1ccc(C(O)P(=O)(OCCC(C)C)c2ccc(N(C)C)cc2)cc1OC (stereo not given),-3.2,5.0,20.1,12.1,10.7,·
Nc1c(C2CCCCC2)c(=O)on1C(=O)c1ccccc1,-1.6,·,·,·,·,·
Nc1c(N(Cc2ccco2)C(=O)c2ccc(Br)cc2)c(=O)[nH]c(=O)n1Cc1ccccc1,-2.1,15.6,58.6*,16.7,5.6,71.8*
COc1ccc(NC(=O)NNC(=O)COc2ccc([N+](=O)[O-])c(C)c2)cc1OC,-2.4,1.9,-11.5,-0.9,-10.5,·
COc1cccc(-c2nn(C)c3sc(C(=O)NCc4ccc(C)cc4)cc23)c1,-2.3,-34.5,7.0,20.9,17.5,·
Oc1ccc(-c2nc3ccccc3s2)cc1,-1.9,4.9,69.4*,30.2,35.9,63.9*
Oc1ccc(Br)cc1C=Nc1cccn2cc(-c3ccccc3)nc12,0.4,11.2,54.3*,4.2,28.6,53.9*
Cc1ccc(CSc2nnc(-c3cccc(S(=O)(=O)N4CCOCC4)c3)n2C2CCCC2)cc1,-2.3,-1.2,51.7*,17.4,14.7,42.6*
O=[N+]([O-])c1cccnc1N1CCC(c2cc(-c3ccc(Cl)cc3Cl)n[nH]2)CC1,-2.3,-59.5,25.9,31.7,36.6,·
COc1ccc(OCC(=O)Nc2ccc3c(c2)CCC3)cc1,1.3,-5.5,66.3*,9.9,6.0,57.5*
Cc1nc(Nc2ccc3c(c2)OCCO3)c2c(C)c(C)sc2n1,1.2,-21.7,54.7*,24.5,10.0,49.2*
COc1ccc2cc(CN(C)C(=O)CN3C(=O)NC4(CCCC4)C3=O)ccc2c1,-2.7,·,·,·,·,·
COc1cccc(OCc2cc(C(=O)N3CCN(C(C)=O)CC3)no2)c1,-0.8,5.9,1.5,-1.1,-10.6,·
O=C(N/N=C\c1ccc(-c2ccccc2[N+](=O)[O-])o1)C1COc2cc3ccccc3cc2O1 (stereo not given),-2.3,5.6,57.9*,36.2,17.3,53.0*
O=C(Cn1c(-c2ccccc2)noc1=O)Nc1ccc(N2CCCCCC2)cc1,7.9,-0.5,51.5*,28.6,38.9,41.5*
CCC(=O)NC(c1cccs1)c1cc(Cl)c2cccnc2c1O (stereo not given),-3.2,101.5*,51.3*,35.4,28.2,70.1*
CC(C)c1ccc(CNc2ccc(N3CCOCC3)cc2)cc1,-4.2,17.6,17.4,24.6,13.7,·
SMILES,V-ATPase pH,PfHsp90 yeast 2,tim23-1 inh,TIM10 inh,tim10-1 inh,tim23-1 conf
O=C1C(=O)c2ccccc2C(O)=C1c1ccccc1F,-2.1,-32.8,-26.1,-3.0,-46.2,·
COc1ccc(NC(=O)/C=C/c2cccc(Br)c2)cn1,-3.5,-4.4,86.8*,12.9,-55.9,24.0
Cc1cc(C)c(S(=O)(=O)N2CCCCC2CCNC(=O)C(=O)NCc2ccco2)c(C)c1 (stereo not given),1.3,-5.9,28.1,13.5,22.4,·
N#C/C(=C/c1ccc(N2CCOCC2)o1)c1nc2ccccc2[nH]1,1.9,3.5,56.9*,33.6,17.9,66.3*
COCCCNc1nc2nonc2nc1N1CCC(C(C)N2CCOCC2)CC1 (stereo not given),0.4,9.3,12.5,-3.3,10.3,·
CC1Cc2ccccc2N1C(=O)COC(=O)c1ccc([N+](=O)[O-])o1 (stereo not given),1.1,-9.7,56.6*,34.3,33.8,47.8*
COc1cccc2c1C(=O)c1c(O)c3c(c(O)c1C2=O)C[C@](O)(C(C)=O)C[C@H]3O[C@@H]1C[C@@H](N)[C@@H](O)[C@@H](C)O1,-1.8,-36.0,51.2*,-0.9,3.1,43.8*
CN(C)c1ccc(-n2cc3c(=O)n(C)c(=O)n(C)c3c2)cc1,0.7,0.6,20.9,8.4,25.5,·
O=c1c2ccc(Cl)cc2nc(-c2cccc(C(F)(F)F)c2)n1O,10.6*,-104.5,56.1*,27.1,33.5,48.4*
COCCn1c(SCC(=O)Nc2cccc(C)c2)nnc1C(C)C,6.9,18.8,50.1*,11.8,8.1,16.3
COc1cc(SC)ccc1C(=O)Nc1ccc2c(c1)OCCO2,1.4,-24.3,50.6*,-3.2,27.1,44.6*
COc1ccc(-c2n[nH]c(=S)n2-c2ccc(C)cc2C)cc1,-0.3,6.1,42.5,30.6,38.6,·
O=c1[nH]c(CCl)nc2cc(-c3ccc(F)cc3)sc12,2.4,19.3,59.5*,35.5,21.2,57.5*
CCc1cc(CNC(=O)C2CCC(=O)N(CCc3cccc(F)c3)C2)on1 (stereo not given),2.2,-12.9,9.8,14.8,-4.0,·
NNC(=O)c1cc2cc(Oc3ccccc3)ccc2[nH]1,4.4,13.3,58.9*,25.9,37.4,14.8
Cc1cc(C(=O)COC(=O)c2ccc([N+](=O)[O-])o2)c(C)n1CC1CCCO1 (stereo not given),1.6,2.7,54.2*,31.1,25.2,55.0*
N#C/C(=C\c1ccc(Sc2nc3ccccc3[nH]2)o1)c1ccccc1,-1.3,6.1,50.7*,34.8,33.0,41.0*
Cc1cc2occ(CC(=O)N(CC(C)C)c3c(N)n(Cc4ccccc4)c(=O)[nH]c3=O)c2cc1C,6.2,-15.3,10.5,12.2,8.8,·
N#Cc1nc(-c2cccs2)oc1NCc1ccccc1Cl,0.0,-35.1,55.6*,14.2,38.0,53.5*
O=C(Nc1ccc(Cl)c(Cl)c1)c1ccc(Cn2cc(Cl)cn2)cc1,-3.8,·,·,·,·,·
COc1ccc(NC(=O)N(C)C[C@@H]2OCc3cnnn3CCCC(=O)N([C@H](C)CO)C[C@@H]2C)cc1,2.2,·,·,·,·,·
CC(C)(C)c1csc(N/N=C/c2ccc(O)cc2)n1,2.8,-15.1,57.4*,23.6,30.0,39.5
O=C1CCC(C(=O)N2CCCCCC2)CN1Cc1cccc(C(F)(F)F)c1 (stereo not given),-0.6,-1.3,25.1,0.3,13.9,·
Cc1nnc(SCC(=O)Nc2ccc(-c3nc4ccccc4s3)cc2)s1,0.1,7.6,·,·,·,·
CCOCCCNC(=O)CN1C(=O)c2ccccc2Sc2ncccc21,-0.7,-2.2,3.1,-3.8,-2.5,·
CC(=O)COc1ccc2c(-c3ccccc3)cc(=O)oc2c1C,2.7,2.8,16.2,-40.2,-43.4,·
